Assay outcomes: PubChem BioAssay, National Center for Advancing Translational Sciences (NCATS)
GLP1R inv ag – acts as inverse agonist at human GLP-1 receptor. actives 1.6% (n = 410,000). HEK293 GLP-1R CRE-luciferase, luminescence, 24 h; GLP-1R form is constitutively active. P43220. Potency, µM (highest dose often 38.3 µM), usual class: inhibitors; further: nearly all actives have a fitted effect of over 55% in size
Target sequence (P43220 whole entry, looked up): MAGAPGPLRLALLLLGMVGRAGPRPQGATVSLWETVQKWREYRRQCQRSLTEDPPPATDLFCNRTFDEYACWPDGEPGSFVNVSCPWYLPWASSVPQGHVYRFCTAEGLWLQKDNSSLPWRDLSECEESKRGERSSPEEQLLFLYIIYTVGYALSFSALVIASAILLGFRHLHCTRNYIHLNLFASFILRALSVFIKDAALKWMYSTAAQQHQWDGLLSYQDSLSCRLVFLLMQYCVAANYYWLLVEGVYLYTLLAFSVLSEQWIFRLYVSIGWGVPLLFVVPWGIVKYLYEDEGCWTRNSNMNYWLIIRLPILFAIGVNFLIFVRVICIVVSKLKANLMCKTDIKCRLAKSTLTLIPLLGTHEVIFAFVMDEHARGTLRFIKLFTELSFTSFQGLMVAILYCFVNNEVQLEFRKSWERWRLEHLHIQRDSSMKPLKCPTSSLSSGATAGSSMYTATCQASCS
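GLP-1R inverse agonism mode: basal reporter luminescence in engineered HEK293 cells measured after one day of compound exposure at 37 deg C, with a 12 min room-temperature detection step.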
p53 reactivator – restores transcriptional activity of mutant p53 | H1299 p53-A138V BP100-luciferase reporter, luminescence, 24 h | Potency, µM (series often up to 92.2 µM), actives largely listed as activators | actives 0.063% (n = 320,000); further: nearly all actives have a fitted effect of over 45% in size
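H1299 (p53-null), stable ts p53-A138V + BP100-Luc; 1000 cells/well, Opti-MEM/10% FBS; cpd 4 pt, 1:5; 24 h, 37 deg C, 5% CO2; detection reagent 10 min RT; luminescence.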
ClpP mod – qHTS Assay for Activators of ClpP; ATP-dependent Clp protease proteolytic subunit (Bacillus subtilis (strain 168)), P80244; purified B. subtilis ClpP, FRET peptide cleavage, 20 min; Potency, µM (titrated, usually from 57.5 µM); actives 1.9% (n = 340,000); AID 651965, 2013; active means well fitted falling curve with a large enough effect; inconclusive means small, poorly fitted or top-dose-only effect; inactive means no such curve, though single readings can be large or run the other way; further: the source files actives as falling curves though it sought activators and does not explain the sign; nearly all actives have a fitted effect of over 65% in size
Target sequence (P80244 whole entry, looked up): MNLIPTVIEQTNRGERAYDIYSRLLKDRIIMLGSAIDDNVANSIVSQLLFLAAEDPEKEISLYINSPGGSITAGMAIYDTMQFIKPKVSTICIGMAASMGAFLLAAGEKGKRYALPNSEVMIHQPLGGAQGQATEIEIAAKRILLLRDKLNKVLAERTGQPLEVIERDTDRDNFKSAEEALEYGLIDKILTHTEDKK
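Purified B. subtilis ClpP, 10 microg/mL final in Tris/HCl pH8 with KCl, BSA, glycerol and Tween-20, cleaved an Abz/nitrotyrosine-quenched decapeptide. Fluorescence (ex 320, em 430) was read at 0 and 20 min at room temperature. Delta was normalized to 5.8 microM ADEP and DMSO/no-enzyme controls.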
LDHA inh – inhibitors of human lactate dehydrogenase A | purified LDHA, NADH/diaphorase-resazurin fluorescence; hits give low values | activity change, % (values are at about 110 or 230 µM) | P00338 | AID 1347041 | actives 0.15% (n = 480,000); in the data active means activity change below about -30%; inconclusive means mostly about -25% to -30%
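Human LDH5 at 2 nM final in Tris HCl pH 7.4 with 0.06 mM NADH and 0.2 mM pyruvate, reacted 5 minutes at room temperature. Remaining NADH coupled via diaphorase/resazurin; resorufin fluorescence read at 0 and 20 minutes, normalized to enzyme-free and DMSO wells.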
GLP1R ag – GLP-1 receptor (human) agonism | HEK293 GLP-1R CRE-luciferase, luminescence, 4-6 h; cells express a hypersensitive GLP-1R form | Potency, µM (top dose mostly 45.6 µM), hits mostly activators | actives 0.007% (n = 380,000)
GLP1R cytotox – cytotoxicity in counter-screen for GLP-1R inverse agonists | HEK293 cAMP-luciferase reporter cells, luminescence, 24 h | Potency, µM (highest dose often 38.3 µM), usual class: inhibitors | actives 0.13% (n = 410,000) | AID 624418;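 further: loss of luciferase light is scored as toxicity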
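1536-well qHTS counterscreen of the MLSMR; 200 cells/uL, 12 h pre-incubation, 23 nL cpd, 24 h at 37 deg C 5% CO2, luciferase detection reagent, 12 min RT, luminescence. Inhibition = undesired.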
Numbers stand for hits; – = inactive; ? = inconclusive; · = not tested or not shown. The list is not random: actives were taken first. Their share in the collection is about 2.9%. Unless noted, the call rests on the fitted dose curve; in most records, active means well fitted curve in the direction sought with a large enough effect; inconclusive means small, poorly fitted or top-dose-only effect, or another doubt; inactive means no such curve, though single readings can be large; an effect the other way counts as inactive or inconclusive.

SMILES	GLP1R inv ag	p53 reactivator	ClpP mod	LDHA inh	GLP1R ag	GLP1R cytotox
O=C(O)c1ccc(S(=O)(=O)/N=C2\C=C(Nc3ccccc3F)C(=O)c3ccccc32)cc1	?	–	·	–	–	?
COC(=O)Cc1ccc2sc(-c3ccccc3)nc2c1	–	?	28µM	–	–	–
Cc1ccc(-n2nc3c(c2NC(=O)c2ccc(F)c(F)c2)CS(=O)(=O)C3)cc1	–	–	28µM	–	–	–
COc1cccc(C2c3[nH]c4ccccc4c3C[C@H]3C(=O)N(C4CCN(Cc5ccccc5)CC4)CC(=O)N23)c1 (some centres not stated)	2µM	–	–	–	–	–
O=c1[nH]c2cc3c(cc2cc1CN(Cc1ccccc1)Cc1nnnn1Cc1ccco1)OCCO3	–	–	–	–	–	–
Cc1cccc(OC(=O)c2cc(-c3ccc4c(c3)OCCO4)on2)c1C	–	·	?	–	·	–
CNS(=O)(=O)c1ccc(C)c(C(=O)NCC2(c3ccccc3)CC2)c1	·	·	·	–	·	·
OC(c1cccc(Cl)c1)c1nc(/C=C/c2ccc(C(F)(F)F)cc2)cs1 (configuration not stated)	?	·	?	–	–	?
COCCCN1CCC(CN)C1 (configuration not stated)	·	·	·	–	·	·
CCCCn1c(N)c(S(=O)(=O)c2ccc(C)cc2)c2nc3ccccc3nc21	?	–	·	–	–	–
Cc1ccc(S(=O)(=O)N2CCCCC2)cc1NC(=O)CSCC(=O)O	–	–	·	–	–	–
CCN(CC)S(=O)(=O)c1ccc(S(=O)(=O)Nc2c(C)cccc2C)cc1	·	·	·	–	·	·
CCN1CCN(C(=S)c2ccc([N+](=O)[O-])cc2)CC1	–	–	–	–	–	–
CC(CNC(=O)c1cnn(-c2ccc(F)cc2)c1-n1cccc1)c1ccccc1 (configuration not stated)	10µM	·	–	–	–	–
C[C@H](CO)N1C[C@H](C)[C@H](CN(C)S(C)(=O)=O)OCc2ccccc2-c2c(n(C)c3ccccc23)C1=O	–	·	–	–	–	–
CCCOC1CCCN(C(=O)CCc2nnc(-c3ccc4c(c3)OCO4)o2)C1 (configuration not stated)	–	?	20µM	–	–	–
Cc1ccc2c(c1)N(C(=O)Nc1cccc3c1CCCC3)CC(C)O2 (configuration not stated)	10µM	·	–	–	·	–
Cc1ccc(F)c(NC(=O)Nc2ccc3snnc3c2)c1	–	·	–	–	–	–
Cc1ccc(C2(C)NC(=O)N(CC(=O)Nc3ccc(Cl)c(S(=O)(=O)N4CCCCC4)c3)C2=O)cc1 (configuration not stated)	10µM	–	–	–	–	–
CCOC(=O)/C=C1/SCC(=O)N1Cc1ccc(Br)cc1	5.62µM	·	·	–	–	–
O=C(Cn1cnc2c(OCc3ccccc3)ncnc21)NCCN1CCOCC1	–	–	–	–	–	–
Cc1cccc(/C=N/n2c(-c3cc(-c4ccccc4)n[nH]3)n[nH]c2=S)c1	–	–	25µM	–	–	–
COc1ccccc1N1CCN(Cc2cc(COC(C)C)c3cccnc3c2O)CC1	?	·	–	–	·	?
CCN(CC)C(=O)C1CCCN(c2ncnc3c2c(-c2ccccc2)cn3-c2cccc(C)c2)C1 (configuration not stated)	–	·	?	–	·	–
CCCCCN(C(=O)CCC(=O)OCc1cc(C(C)=O)ccc1OC)c1c(N)n(CCCC)c(=O)[nH]c1=O	–	–	·	–	–	–
SMILES	GLP1R inv ag	p53 reactivator	ClpP mod	LDHA inh	GLP1R ag	GLP1R cytotox
Nc1ccc(C(=O)N/N=C/c2cccs2)cc1	·	·	·	–	·	·
Cc1coc2c1C(=O)C(=O)c1c-2ccc2c(C)cccc12	–	?	–	–	–	–
O=C1NC2c3ccccc3CC2O1 (configuration not stated)	–	·	–	–	–	–
CC(OC(=O)Cc1ccsc1)C(=O)Nc1ccc(Cl)cn1 (configuration not stated)	–	–	25.1µM	–	–	–
CCCCCCOc1ccc(NC(=O)CC2C(=O)N(CC)C(=S)N2Cc2ccco2)cc1 (configuration not stated)	7.1µM	–	–	–	–	?
Cc1cc(C)cc(Nc2ccc(C(=O)O)cc2N)c1	–	?	28µM	–	–	–
CCCn1c(=O)[nH]c(=O)c2c1nc(-c1ccc(OC(F)(F)C(F)C(F)(F)F)cc1)n2CCOC (configuration not stated)	–	–	28µM	–	–	–
O=C(Nc1ccccc1)Nc1ccc(NC(=O)c2ccc(Cl)cc2)cc1	·	·	·	–	·	·
CCOc1ccc(N(C)S(=O)(=O)c2ccc(C)c(C(=O)N3CCN(Cc4ccc5c(c4)OCO5)CC3)c2)cc1	11µM	–	–	–	–	–
CCc1cc2c(Sc3nc4ccccc4s3)ncnc2s1	3.5µM	?	?	–	–	–
Cc1ccnc(NC(=O)/C=C/c2ccccc2Cl)c1	10µM	?	·	–	–	–
O=C(CCn1cnnn1)N1CCCC(Nc2ccc(F)c(F)c2)C1 (configuration not stated)	–	–	32µM	–	–	–
CCc1nnc(NC(=O)CC23CC4CC(CC(C4)C2)C3)s1	–	·	–	–	–	–
NC(=O)c1nn(CC(=O)Nc2cccc(S(=O)(=O)N3CCCCCC3)c2)c(=O)c2ccccc12	–	–	–	–	–	–
CCCC(=O)Nc1cc(C)c2c(=O)oc3ccccc3c2n1	–	–	–	–	–	–
Cc1ccc(S(=O)(=O)c2cn(Cc3ccccc3)c3cc(N4CCCC4)c(F)cc3c2=O)cc1C	–	·	12.6µM	–	·	–
C=CCn1c(-c2ccccc2)n[nH]c1=S	–	–	–	–	–	–
COc1cccc(CNC(=O)c2oc3c(c2C)-c2nn(Cc4cccc(Cl)c4)cc2CC3)c1	11µM	·	?	–	·	–
CCn1cc(C(=O)O)c(=O)c2cc(OC)ccc21	–	–	31.6µM	–	–	–
O=C(COc1ccccc1)Nc1cccc(-c2nc3cc4ccccc4cc3[nH]2)c1	?	–	6.3µM	–	–	–
O=C(CCN1CCN(c2ccccc2)CC1)Nc1cccc(Br)c1	11µM	–	–	–	–	–
Cc1ccc(C)c(NC(=S)c2ccc3ccccc3n2)c1	5.6µM	?	–	–	–	2.8µM
